Measurements published in the supplement of paper PMC11417369.
Over roughly 25,000 sequences, “ln(normalized median fluorescence intensity)” has its median near 7.1; the highest 2% begin near 10. What follows is part of a selection rich in the highest values, with near analogues and random picks from the rest.

Tested on: PfSIP2 AP2 domain 1 (GST-tagged)
Assay: gcPBM binding intensity (ln(normalized median fluorescence intensity)); higher = stronger DNA binding
How it was run: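 After 1 h on an Agilent 4 × 180k array of primer-extended double-stranded 36-bp intergenic genomic probes and negative controls, bound GST-tagged P. falciparum DNA-binding domains were detected with Alexa488 anti-GST antibody and scanned at 488 nm. The domains had been expressed in E. coli, and binding took place in 1× PBS with 1% milk, 0.2 mg/ml BSA, 0.5% salmon testes DNA and 0.03% Triton X-100. Binding intensity is the highest Masliner-normalised natural-log median intensity across replicate spots of either probe orientation.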

| Sequence | gcPBM binding intensity (ln) |
| --- | --- |
| GAAAATAAAATAAATGCATGTAAATTTAATGTAATG [TGCATGCA_site996] | 6.87 |
| TATTATTAATATGTATGGTTGTAATCTGTGTCTCCT [TGCATGCA_negctrl_site190] | 7.12 |
| CCTAAAGTGTAAAATTCACACACATATATATATATA [CACACA_site8385] | 8.94 |
| AAATATTTATAAATTGCACACAAATAATAACATTAT [CACACA_site8737] | 7 |
| TTTTTTAAATATTAAAAATGGGATCTTATAACATAT [GTGCAC_negctrl_site666] | 6.91 |
| ATATTTTATGTAAAGGTGCAAAACAACATTAAAAAA | 10.5 |
| ATTTAAGTAGTACATACACACACATATACAAAAAGA [CACACA_site9317] | 7.39 |
| CATAAAAATGGATACACACACATAATATATATATAT [CACACA_site3619] | 9.01 |
| ATAAAAATAAAAAGTGTGCACACAAAAATATATATA [GTGCAC_site9931] | 8.78 |
| TGCCCTTTGGTTATAACACACATGCACCCGTAAATA [CACACA_site3842] | 11.9 |
| GAAATAAAAAGAAATGCATGTAATTTTTTTTTTTTT [TGCATGCA_site928] | 6.71 |
| CATGTATTTTATATTACACACTAATATTATATATAT [CACACA_site1508] | 7.51 |
| CATTTTTTTTTATAAATACACACGTACGGGTGCATA [CACACA_site1569] | 10.9 |
| TATTGTTACTTTATATGTACTAATTAAACATATACA [XGTACX_site6363] | 7.24 |
| AATAAATAGATATATACACACATATATGTGTACATA [CACACA_site7476] | 7.06 |
| TTAATTGACATAAAAAGTACTCATATAGATATGCAC [XGTACX_site6391] | 8.9 |
| GTATTCATGCTAAAGGTGCAATAATTTTTATAATAA [GTGCAC_site9603] | 10.9 |
| GAAAAATTAAAAATAACACACACATATATATATTTA [CACACA_site8896] | 6.98 |
| TTTTATTTATCTAATTGTACTCATTCTTTTTTGATG [XGTACX_site2876] | 6.88 |
| GAAAGGACAAGAATAGTGCACATGCAATGTTATTTT [GTGCAC_site9985] | 9.8 |
| TGTGTGTGTATATGTGTGCACATATAAAATAGAAGA [GTGCAC_site9714] | 8.95 |
| AATATATATATATGTGCACACATATATAATATGTAT [CACACA_site716] | 8.55 |
| TTTTATTCCTTCTTTGCACACGTTTAAAAATATATA [CACACA_site2899] | 8.04 |

| Sequence | gcPBM binding intensity (ln) |
| --- | --- |
| TTTGTAGTTTGCACATGTACACATTTCAAAATAAAG [XGTACX_site7568] | 7.49 |
| TGTTATTTTAAAAAAAAAATTATTAACTTAAAAAAA [CACACA_negctrl_site1641] | 6.68 |
| ATAAGATAGGCATATACACACATTTATTTACAGATA [CACACA_site5754] | 6.87 |
| TATTGTATATAATAAACACACAATATTAAAAATATA [CACACA_site1057] | 6.8 |
| TTGCATATTTCTAATTGTACATTATTTTATTTTATA [XGTACX_site8451] | 6.96 |
| ATATAAACAAAGCAGTGCACGTAAACAAAACATATA [CACACA_negctrl_site1076] | 10.4 |
| ATGTAGATAAAACGTGTGCACATGTTTTTTGTTATT | 8.7 |
| GAAAAATTTAATTATTGTACGTTTCATCTATATTTA [XGTACX_site414] | 6.91 |
| TTCTTTGCTTTTCAAACACACAAAAGTTATTATATT [CACACA_site521] | 7.22 |
| TACATATTGATATATACACACAAAAAAATAAATTCT [CACACA_site6198] | 7 |
| TAAAATATTATAAAATGTACAAAACATATAAATATA [XGTACX_site5315] | 6.8 |
| TCCTAATATATGTATGCACACACAATATATACATAT [CACACA_site9111] | 7.36 |
| AAAAAAAAAACAAATACACACGCACCCAAAAAAAAA [CACACA_site8166] | 10.1 |
| AGAGACACTTTTTATTGTACAAGAGGAGGTTACCTT [XGTACX_site8768] | 6.61 |
| TTTTATTTAGGAGGTGCATGTAATACGGAACATAAT [TGCATGCA_site827] | 11.2 |
| TTAAAAATGTGTGTGCGTACATAATATTTCGAAAAA [XGTACX_site8197] | 7.03 |
| GGACTTAAATAAAATGGTACAGAATTTATATATATT [XGTACX_site8214] | 6.83 |
| TGTTTATTTTTTTTATGTACTTATTTTTTATTGCAT [XGTACX_site719] | 7.61 |
| ATATATATATGTTAGGTGCATATATATTTTGTGGAT [GTGCAC_site9964] | 9.6 |
| ATTCTATAGAAACACACACACATGCATGCACCTATA [CACACA_site107] | 11.7 |
| TATATAATACGAATTTGTACATATTAAATAAATTAT [XGTACX_site93] | 6.84 |
| ATATTACACATATATGCACACATTGTAGTTATTTAT [CACACA_site8843] | 9.43 |
| AATTTATATAATTTTGTGCACAATATTCATGTATAT | 8.93 |

| Sequence | gcPBM binding intensity (ln) |
| --- | --- |
| CATAATATATATTGAGCATGCTACTATTGTTAGAAA [TGCATGCA_site740] | 6.93 |
| AAAAAAAAAAAAAAAGGTACAGTAAAAAATTCCTCT [XGTACX_site5947] | 7.41 |
| TTATAGCCTGTGAAGAGTACATTTTTATTTTTTATT [XGTACX_site4105] | 6.85 |
| ATTTTCTTTCTATGCACACGCACGTATTTGCACCCA [CACACA_site3350] | 11.9 |
| TGAGAGAGAAACGTAGTGCATAAAATCAAATTTAGA [GTGCAC_site9737] | 7.82 |
| ATATTATATAATAATGCATGCACCTTATTTTCATTT [TGCATGCA_site405] | 11.3 |
| TAGGGATTATACCACACACACATACACATAAATATA [CACACA_site3178] | 7.08 |
| CATATAAGACAAAAGGTGCAATTTTAATGCTTTTAT [GTGCAC_site9432] | 9.98 |
| GTTCTAATATATTGCACACGTAAAAATATAGGTAAT [CACACA_site886] | 7.42 |
| ACGTAAACATGTAGAAGGCATTACACAATGGTATAC [TGCATGCA_negctrl_site512] | 6.75 |
| TTTTTTTTTTTTGGATGTACTTAATGAAAATGTTAC [XGTACX_site8980] | 7.36 |
| AAAAAAAAAATATTTGAACACACGAGGATATATAAA [CACACA_site139] | 6.89 |
| TTAAATACTAAAAAGTGTACACATACATAAAAAATT [XGTACX_site6261] | 7.32 |
| GGAAAAAGAAATTAATGTACATGTGGATGTATGAGG [XGTACX_site5468] | 7.25 |
| TTATACCATATTTATAGTACGTACAAATAAATCAAT [XGTACX_site4975] | 7.3 |
| ATGGATTATACGTGCACACATATATACAAATAAATA [CACACA_site640] | 10.5 |
| TTTGTAACTTCTTTCACACATATATATATATATATA [CACACA_site5603] | 9.76 |
| AAAGAACAAATAAAACATAAAATAATATATATAGAT [CACACA_negctrl_site1764] | 7.02 |
| ATGAACATTTATAAATGTACTCACATATATATATTT [XGTACX_site6692] | 7.02 |
| TATATATATATATGTGCACACATAAAGATATTATTT [CACACA_site3734] | 9.38 |
| AGTGTGTGTAATAAAGTGCATTAAAAATGACACGTA | 8.55 |
| TATATGAAGTACACAATACACACTAATTATATATAA [CACACA_site2608] | 7.12 |
| TACTATAAGATATATACACACAAGAAATACAAAACG [CACACA_site6764] | 7.53 |

| Sequence | gcPBM binding intensity (ln) |
| --- | --- |
| ATTTTCACCTGAACGGTGCATATTTAATTTTAGGTT | 10.5 |
| ATATTATAATTGAAGGTGCAAAATGTAATATAGATA [GTGCAC_site9661] | 10.6 |
| AAAAATTTAATTATTTGTACATAAAATACATTTCTG [XGTACX_site791] | 6.81 |
| CGCGCACCCAGACACACACACACACCCATATATATA [CACACA_site2203] | 10.8 |
| AAACATTTATCAATGAATCTTTTAATAAGTGTAAAG [XGTACX_negctrl_site80] | 6.79 |
| TTTTATAATCATAATAGTACTTTTTCTTTTTCACAT [XGTACX_site5017] | 6.7 |
| TTTATTTTTATTTTTGTGCACGGGATTAAATAAAAG [GTGCAC_site9842] | 10.5 |
| TGATGATATAAAAACACACACATATAACATAATACT [CACACA_site6687] | 7.04 |
| TAATGATAAATACATACACACAAAAAATGATATATA [CACACA_site7258] | 6.86 |
| TCTATATAATACCAATGTACATAGTTTTAAGCATAA [XGTACX_site1889] | 6.93 |
| AGTAGGCATATTGGTTGTACAAAAAAATTATGCACC [XGTACX_site8925] | 10.3 |
| GAAAGAAATAAAGGTGGTACATAAATAAAAACTAAG [XGTACX_site4826] | 7.38 |
| AATACGGCAAACATTAAAAAATATAATAACAATAAA [CACACA_negctrl_site868] | 6.96 |
| ATTTTTTAAATTTAAACACACATTTTGTATATGTTT [CACACA_site1654] | 7.02 |
| ATATTTAACAGGTTAAAAATATAAACAAATAAATAA [CACACA_negctrl_site907] | 6.85 |
| TTGATTTCATTTTAAGTGCATAACTAATATTATATA [GTGCAC_site9713] | 8.07 |
| TTTTTCCTATTTTTAGTGCACATATAAATAAATAAA [GTGCAC_site9821] | 10.7 |
| TCTTTCCTTATTAAAACACACAAATACATTATTTAA [CACACA_site2147] | 7.13 |
| TACTGTATTATAATTATGATTGACGAAATTAAAAAT [GTGCAC_negctrl_site358] | 6.91 |
| GAAAAATATATTCTGGTGCATGAATAAAATCATAAA | 10.2 |
| ATATATTTATTAAGGTGTACAAAAATTATGTTGCAT [XGTACX_site7546] | 7.16 |
| TATATATATTTTATATGTACGTATGGAACAATATGA [XGTACX_site8167] | 7.38 |
